The values that follow come from the supplement of paper PMC9877034.

The structures appear in SMILES notation. Where a name gives a salt, the structure may show the parent alone. Whole data set: some 1,000 compounds, median “cFRET/donor change relative to DMSO, normalised to beta-lapachone positive control (supercomplex I-IV assembly)” near 0.18, cut for the lowest 2% near -1. For the sample, the lowest values were picked, then their nearest neighbours and some compounds at random.

This experiment concerns C2C12 (NDUFB8-AcGFP / COX8A-DsRed-Monomer FRET reporter). As to the kind of experiment: cFRET/donor change relative to DMSO, normalised to beta-lapachone positive control (supercomplex I-IV assembly) (fraction of beta-lapachone effect); higher = more respiratory supercomplex assembly. The following applies: 40 µM; 24 h. As to the method:
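Cells were treated with 40 uM compound for 24 h and imaged on an IN Cell Analyzer 6000. Corrected FRET was divided by donor signal (cFRET/donor) and measured in two replicate experiments. The score is (mean cFRET/donor of compound - mean DMSO) / (mean beta-lapachone 40 uM - mean DMSO). Compounds flagged for prominent cell death, abnormal morphology or decreased cell number were excluded.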
Consider `O=C(O)CCc1ccc(NCc2cccc(Oc3ccccc3)c2)cc1`, for which the cFRET/donor change came out at -0.4.

The compound `O=C1c2ccccc2C(=O)c2c(NCCc3ccc(O)cc3)ccc(NCCc3ccc(O)cc3)c21` displayed a cFRET/donor change of -1.29. In the case of `c1cnc2cc3c(cc2n1)[C@@H]1CNC[C@H]3C1` [Varenicline tartrate], the cFRET/donor change is 0.22. Regarding `CCc1cccc(N(C)C(=N)Nc2cccc3ccccc23)c1`, the cFRET/donor change is 0.203. `O=C1NC(=O)/C(=C\c2ccc3nccnc3c2)S1`: the cFRET/donor change is 2.84.

For `NC(N)=NC(=O)c1nc(Cl)c(N2CCCCCC2)nc1N` [5-(N,N-hexamethylene)amiloride], the cFRET/donor change amounted to 0.351.

As for `Cc1cc(NC2CCCCC2)nc(-n2nc(C)cc2C)n1`, the cFRET/donor change amounted to 0.569.

The compound `Cc1cn([C@H]2C[C@H](N=[N+]=[N-])[C@@H](CO)O2)c(=O)[nH]c1=O` [3'-Azido-3'-deoxythymidine] had a cFRET/donor change of -0.184. To `CC(C)(NS(=O)(=O)c1ccc(Oc2ccc(F)cc2)cc1)C(=O)NO` belongs 0.196; to `CN(C)c1cc2c(Nc3ccc4c(cnn4Cc4ccccc4)c3)ncnc2cn1`, -7.46.

As to `CN1Cc2sccc2C(c2ccc(O)c(O)c2)C1` (configuration not stated), the cFRET/donor change was found to be 0.596. The compound `Nc1cc2c(ncn2CCOCP(=O)(O)O)c(=O)[nH]1` [PMEG hydrate] gave a cFRET/donor change of 0.0365.

`NCC=CC(=O)O` (stereo in doubt) [cis-4-Aminocrotonic acid] displayed a cFRET/donor change of 0.532.

`C[C@@H](O)[C@H]1C(=O)N2C(C(=O)O)=C(SCCNC=N)C[C@H]12` [Imipenem monohydrate] had a cFRET/donor change of 0.461. Consider `O=C(CCSCc1ccco1)NNC(=O)N1Cc2ccccc2Oc2ccc(Cl)cc21`, for which the cFRET/donor change is 0.36. Compound `CN1CCC[C@@H]1Cc1c[nH]c2ccc(CCS(=O)(=O)c3ccccc3)cc12` [Eletriptan hydrobromide] displayed a cFRET/donor change of 0.314. As for `c1ccc(C2CN3CCSC3=N2)cc1` (single isomer, unassigned; (-)) [(-)-Tetramisole hydrochloride], the cFRET/donor change turned out to be 0.472. In turn, `CC(C)(C=O)Cc1cc(C(C)(C)C)c(O)c(C(C)(C)C)c1` registered a cFRET/donor change of 0.29.

For `N#CC(C#N)=C(N)/C(C#N)=C/c1ccc(O)cc1` [Tyrphostin AG 112], the cFRET/donor change is 0.38. `N#CC(=C(/N)Sc1ccccc1N)/C(C#N)=C(/N)Sc1ccccc1N` displayed a cFRET/donor change of 1.14. Take `COCCOc1cc2ncnc(Cl)c2cc1OCCOC`: the cFRET/donor change turned out to be 0.0633. Compound `N[C@@H]1[C@H]2CN(c3nc4c(cc3F)c(=O)c(C(=O)O)cn4-c3ccc(F)cc3F)C[C@@H]12` [Trovafloxacin mesylate] had a cFRET/donor change of 0.3. The compound `CN1CCN(CCCN2c3ccccc3Sc3ccc(C(F)(F)F)cc32)CC1` [Trifluoperazine dihydrochloride] yielded a cFRET/donor change of 0.794. Regarding `CCCCCCCCCCCCCCCCCCN(CCCCCCCCCCCCCCCCCC)CCCN(CCO)CCO` [Avridine], the cFRET/donor change is 0.401.

On to `O=c1cc(-c2ccccc2)[nH]c2nc(Cl)ccc12` [7-Chloro-4-hydroxy-2-phenyl-1,8-naphthyridine], for which the cFRET/donor change is -1.98. The value for `NC(=S)c1ccc[n+]([C@@H]2O[C@@H](COP(=O)([O-])OP(=O)(O)OC[C@H]3O[C@@H](n4cnc5c(N)ncnc54)C(OP(=O)(O)O)[C@H]3O)C(O)C2O)c1` (stereo partly drawn) [Thio-NADP sodium] was -0.317. The value for `COc1ccc(Br)cc1S(=O)(=O)NC(=O)/C=C/c1ccccc1Cc1ccc2ccccc2c1` was 0.583; that for `CCCCS(=O)(=O)N[C@@H](Cc1ccc(OCCCCC2CCNCC2)cc1)C(=O)O` [Tirofiban hydrochloride monohydrate] was 0.174; that for `CS(=O)(=O)c1ccc(-n2nc(C(F)(F)F)cc2-c2ccc(F)cc2)cc1` was 0.187.

Consider `c1ccc2c(c1)CC(N1CCN(c3cccc4c3OCCO4)CC1)C2`, for which the cFRET/donor change is 0.201. Compound `COc1cccc2c1[C@@H]1CN(CCCCn3c(=O)[nH]c4c(sc5ncc(-c6ccccc6)nc54)c3=O)C[C@@H]1CO2` [Fiduxosin hydrochloride] registered a cFRET/donor change of -1.25. The value for `Nc1ccc(-c2nc3ccc(-c4nc5ccc(N)cc5[nH]4)cc3[nH]2)cc1` was -0.494; that for `Nc1nc2c(c(=O)[nH]1)C[C@@H](CCc1ccc(C(=O)N[C@@H](CCC(=O)O)C(=O)O)cc1)CN2` [Lometrexol hydrate] was -0.284; that for `CC1=C(C(=O)O)N2C(=O)[C@@H](NC(=O)[C@H](N)c3ccccc3)[C@H]2SC1` [Cephalexin hydrate] was 0.038. The value for `Nc1nc(=O)c(Br)c(-c2ccccc2)[nH]1` [Bropirimine] was -0.0226. In the case of `C=C(c1ccc(C(=O)O)cc1)c1cc2c(cc1C)C(C)(C)CCC2(C)C` [Bexarotene], the cFRET/donor change turned out to be 0.499. The compound `CCCC(CCC)C(=O)O[C@H]1C[C@H]2CC[C@@H](C1)[N+]2(C)C` [Anisotropine methyl bromide] displayed a cFRET/donor change of 0.0542. Compound `O=C(Nc1ccccc1C(=O)NC1CCCCNC1=O)c1cc2ccccc2s1` (configuration not stated) returned a cFRET/donor change of 0.384. Regarding `O=c1ccc2ccc(O)c(O)c2o1` [Daphnetin], the cFRET/donor change came out at 0.438. In the case of `O=CN(O)CCCP(=O)(O)O` [Fosmidomycin sodium salt hydrate], the cFRET/donor change is 0.0766. Turning to `CC1(C2CCCC2)Cc2cc(OCC(=O)O)c(Cl)c(Cl)c2C1=O` (configuration not stated), the cFRET/donor change was 0.0296. To `Cc1ccc(O)c(N=Nc2ccccc2)n1` belongs 0.375; to `CC(NCCc1ccc(O)cc1)C(O)c1ccc(O)cc1` (configuration not stated) [Ritodrine hydrochloride], -0.0849; to `Nc1nc2ccc(Cl)cc2c2nc(-c3ccco3)nn12`, 0.163. To `O=c1c(-c2ccc(O)cc2)coc2cc(O)ccc12` [Daidzein] belongs 0.201; to `CN1CCc2cc(Cl)c(O)cc2[C@@H](c2ccccc2)C1`, 0.549. In the case of `O=P(O)(O)C(O)(Cn1ccnc1)P(=O)(O)O` [Zoledronic acid monohydrate], the cFRET/donor change is 0.239. On to `C[C@]12C=CC(=O)C=C1CC[C@@H]1C2=CC[C@]2(C)[C@@H](C(=O)CN3CCN(c4cc(N5CCCC5)nc(N5CCCC5)n4)CC3)CC[C@@H]12`, for which the cFRET/donor change is -1.85. The value for `N=C(N)c1ccc(OCCCCCOc2ccc(C(=N)N)cc2)cc1` [Pentamidine isethionate] was 0.191; that for `COc1ccc2cccc(CCNC(C)=O)c2c1` [Agomelatine] was 0.0655. `CC[N+](CC)(CC)CCOc1ccc(/C=C/c2ccccc2)cc1` displayed a cFRET/donor change of 0.391.

As to `C[C@]12CC[C@@H]3c4ccc(O)cc4C[C@@H](CCCCCCCCC[S+]([O-])CCCC(F)(F)C(F)(F)F)[C@H]3[C@@H]1CC[C@@H]2O` (some centres not stated) [Fulvestrant], the cFRET/donor change was 0.0846.
